Data as given in the supplement of paper PMC10646978.
± gives the standard deviation.

Tests used:
Details in all cases: modulator concentration 10 µM
[1] = system: RAW-Dual (murine macrophage reporter line); experiment: NF-kB reporter (SEAP) activity fold change vs agonist alone; higher = enhanced NF-kB activity
Method in brief: (§1)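 RAW-Dual murine macrophage reporter cells were seeded at 50 000 per well in 384-well plates and pre-incubated 1 hour at 37 °C with compound pin-transferred to 10 μM final. After 1 hour, a PRR agonist was added and cells incubated overnight. Supernatant NF-κB (SEAP, QUANTI-Blue, 620 nm absorbance) and IRF (Lucia luciferase, QUANTI-Luc, luminescence) signals were divided by the mean agonist-only control on the same plate to give fold change. Two replicate plates were averaged, with errors by propagation.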

[2] = system: RAW-Dual (murine macrophage reporter line); experiment: IRF reporter (Lucia luciferase) activity fold change vs agonist alone; higher = enhanced IRF activity
Method in brief: as §1

[3] = system: RAW-Dual (murine macrophage reporter line); experiment: viability score (confluency relative to resting cells, overnight) (fraction); higher = more viable, active = viable (0.7 or more)
Method in brief: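 RAW-Dual macrophages in 384-well plates were incubated overnight with compound, final concentration 10 μM. Confluency images from IncuCyte were processed in IncuCyte software into two masks covering all imaged wells. The viability score is each well's confluency relative to resting cells, and a compound met the cutoff when both masks exceeded 70% of resting cells.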

[4] = agonist: CpG ODN 1826 0.5 ug/mL

Row | Compound | NF-kB reporter [1, 4] | NF-kB reporter ([1]; agonist: LPS 0.1 ug/mL) | NF-kB reporter ([1]; agonist: MPLA […]) | IRF reporter ([2]; agonist: 3'3'-cGAMP 10 ug/mL) | IRF reporter ([2]; agonist: LPS 0.1 ug/mL) | IRF reporter ([2]; agonist: MPLA […]) | viability score [3]
1 | CNCCC=C1c2ccccc2CCc2ccccc21.Cl | 0.45 ± 0.07 | 1.14 ± 0.21 | 1.8 ± 0.13 | 0.41 ± 0.014 | 1.11 ± 0.24 | 1.99 ± 0.4 | 0.293 (inactive)
2 | O=C(c1cccs1)c1nc2c(n1O)CCCCC2 | 1.01 ± 0.079 | 1.02 ± 0.076 | 0.967 ± 0.069 | 0.992 ± 0.056 | 1.17 ± 0.18 | 0.858 ± 0.085 | 0.899 (active)
3 | Cc1c(-c2ccccc2)oc2c(C(=O)OCCN3CCCCC3)cccc2c1=O.Cl | 1.21 ± 0.31 | 1.01 ± 0.075 | 0.977 ± 0.067 | 0.883 ± 0.052 | 1.35 ± 0.22 | 1.35 ± 0.16 | 1.01 (active)
4 | Cc1ccc(C(CNC(=O)Cc2cccc3ccccc23)N(C)C)cc1 (configuration not stated) | 0.647 ± 0.033 | 1.13 ± 0.094 | 1.06 ± 0.048 | 0.899 ± 0.045 | 1.03 ± 0.12 | 1.23 ± 0.27 | 0.738 (active)
5 | C#Cc1cccc(Nc2ncnc3cc(OCCOC)c(OCCOC)cc23)c1 | 0.819 ± 0.051 | 1.1 ± 0.092 | 0.945 ± 0.05 | 0.948 ± 0.055 | 1.05 ± 0.16 | 1.13 ± 0.3 | 0.993 (active)
6 | Cl.OC(CCN1CCCC1)(c1ccccc1)C1CCCCC1 (configuration not stated) | 0.822 ± 0.28 | 1.13 ± 0.061 | 1.12 ± 0.088 | 0.625 ± 0.025 | 1.07 ± 0.14 | 1.18 ± 0.26 | 0.976 (active)
7 | CC(=O)Oc1cc2c(s1)CCN(C(C(=O)C1CC1)c1ccccc1F)C2 (configuration not stated) | 0.988 ± 0.15 | 1.2 ± 0.36 | 0.844 ± 0.05 | 0.919 ± 0.035 | 1.28 ± 0.31 | 1.1 ± 0.18 | 0.985 (active)
8 | Cc1cccc(NC(=O)C(=Cc2ccco2)NC(=O)c2ccccc2I)c1 | 1.06 ± 0.087 | 1.06 ± 0.081 | 1.01 ± 0.072 | 0.953 ± 0.076 | 1.15 ± 0.099 | 1.11 ± 0.15 | 1.01 (active)
9 | Cl.OC(CCN1CCCCC1)(c1ccccc1)C1CCCCC1 (configuration not stated) | 0.338 ± 0.034 | 1.01 ± 0.081 | 1.11 ± 0.075 | 1.03 ± 0.058 | 1.11 ± 0.19 | 1.08 ± 0.34 | 1.01 (active)
10 | CCOc1cc(CC(=O)N[C@@H](CC(C)C)c2ccccc2N2CCCCC2)ccc1C(=O)O | 1.24 ± 0.23 | 1.11 ± 0.23 | 0.956 ± 0.055 | 0.897 ± 0.039 | 1.22 ± 0.32 | 1.26 ± 0.18 | 0.683 (inactive)
11 | CC(O)(P(=O)(O)O)P(=O)(O)O | 0.76 ± 0.033 | 0.997 ± 0.1 | 1.08 ± 0.079 | 0.956 ± 0.069 | 1.14 ± 0.27 | 1.26 ± 0.4 | 0.98 (active)
12 | CNC(=O)Cc1cn(Cc2ccccc2)c2ccccc12 | 0.809 ± 0.19 | 1.11 ± 0.12 | 1.11 ± 0.082 | 0.947 ± 0.038 | 0.977 ± 0.11 | 1.05 ± 0.12 | 0.999 (active)
13 | CNC(=O)c1ccc(Nc2ncc(C(F)(F)F)c(NCc3nccnc3N(C)S(C)(=O)=O)n2)cc1 | 1.25 ± 0.37 | 0.169 ± 0.013 | 2.19 ± 0.34 | 0.0196 ± 0.0024 | 0.0319 ± 0.0037 | 0.0361 ± 0.006 | 0.749 (active)
14 | CC(=O)Nc1cc2nc3ccccc3nc2cc1NC(C)=O | 0.964 ± 0.11 | 1.05 ± 0.11 | 0.955 ± 0.041 | 1.09 ± 0.28 | 1.05 ± 0.092 | 0.988 ± 0.3 | 1 (active)
15 | CC(=O)c1c(C(C)=O)c(C)n(-c2ccccc2N)c1C | 1.04 ± 0.081 | 0.992 ± 0.1 | 1.01 ± 0.1 | 0.983 ± 0.069 | 1.3 ± 0.21 | 1.43 ± 0.35 | 1.01 (active)
16 | COc1ccc(Cn2cc3c(-c4ccc(F)cc4)nnc-3c3cc(OC)c(OC)cc32)cc1 | 0.318 ± 0.026 | 1.17 ± 0.13 | 2.16 ± 0.1 | 1.79 ± 0.12 | 2.42 ± 0.18 | 3 ± 0.35 | 0.141 (inactive)
17 | COc1ccc(C(=O)NCc2ccc(OCCN(C)C)cc2)cc1OC.Cl | 0.988 ± 0.15 | 1.05 ± 0.079 | 0.925 ± 0.059 | 0.88 ± 0.027 | 1.21 ± 0.1 | 1.08 ± 0.085 | 0.994 (active)
18 | CCOC(=O)C1=C(C)NC(C)=C(C(=O)OC)C1c1cccc(Cl)c1Cl (configuration not stated) | 0.824 ± 0.081 | 0.603 ± 0.053 | 0.764 ± 0.068 | 1.13 ± 0.06 | 1.35 ± 0.095 | 1.03 ± 0.17 | 0.859 (active)
19 | Cc1ccc(-n2nc(C(C)(C)C)cc2NC(=O)NCc2cc(F)ccc2Oc2ccc3c(cnn3CCO)c2)cc1 | 0.878 ± 0.046 | 0.942 ± 0.15 | 0.964 ± 0.056 | 1.06 ± 0.058 | 1.19 ± 0.22 | 1.24 ± 0.44 | 1.01 (active)
20 | N[C@@H](CC(=O)N1CCn2c(nnc2C(F)(F)F)C1)Cc1cc(F)c(F)cc1F | 0.793 ± 0.19 | 0.989 ± 0.063 | 0.905 ± 0.058 | 0.908 ± 0.044 | 1.05 ± 0.12 | 1.1 ± 0.16 | 0.998 (active)
21 | CNC1CCC(c2ccc(Cl)c(Cl)c2)c2ccccc21.Cl (configuration not stated) | 0.571 ± 0.096 | 0.765 ± 0.097 | 1.11 ± 0.25 | 0.52 ± 0.016 | 1.94 ± 0.19 | 2.12 ± 0.33 | 0.661 (inactive)
22 | CCOc1ccc(CN(CCc2ccc3c(c2)OCO3)Cc2ccc3ccccc3c2)cc1 | 0.733 ± 0.083 | 0.954 ± 0.063 | 0.781 ± 0.053 | 0.197 ± 0.0058 | 1.54 ± 0.2 | 1.2 ± 0.16 | 0.989 (active)
23 | CN1CCN(CCCN2c3ccccc3Sc3ccc(C(F)(F)F)cc32)CC1.Cl.Cl | 0.958 ± 0.043 | 1.03 ± 0.11 | 1.3 ± 0.11 | 0.788 ± 0.056 | 1.12 ± 0.22 | 1.22 ± 0.39 | 1.02 (active)
24 | CCOC(=O)C1=C(N)OC(C)=C(C(=O)OC)C1c1cccnc1 (configuration not stated) | 1.16 ± 0.085 | 1.11 ± 0.081 | 1.16 ± 0.074 | 1.21 ± 0.04 | 1.12 ± 0.12 | 1.09 ± 0.095 | 0.988 (active)
25 | Cl.Nc1ccn([C@@H]2O[C@H](CO)[C@@H](O)C2(F)F)c(=O)n1 | 1.3 ± 0.31 | 0.921 ± 0.05 | 1.29 ± 0.087 | 1.25 ± 0.063 | 1.51 ± 0.17 | 1.32 ± 0.21 | 0.173 (inactive)
26 | O=C(Cc1ccccc1)NCC(O)Cn1ccccc1=O (configuration not stated) | 0.84 ± 0.037 | 0.9 ± 0.12 | 1.02 ± 0.067 | 1.04 ± 0.072 | 1.26 ± 0.25 | 1.43 ± 0.42 | 1 (active)
